Our source for the Potency values is PubChem BioAssay AID588342 (National Center for Advancing Translational Sciences (NCATS), 2011).

Hit rate of the full screen: of about 360,000 compounds, about 25,000 (6.9%) were called active. Entries that show only a call come without a potency. Roughly 9% stayed inconclusive and do not appear here. This is one part of a sample in which actives are shown more often than they occur. Calls come from the whole dose curve; as a rule, active = well fitted inhibition curve with a large enough effect; inconclusive = small, poorly fitted or top-dose-only effect; inactive = flat fitted curve, though single readings scatter.
Potency is the fitted concentration of half-maximal effect.

This assay deals with Luciferin 4-monooxygenase (Photinus pyralis) (UniProt P08659). Nature of the assay: qHTS profiling assay for firefly luciferase inhibitor/activator using purifed enzyme and Km concentrations of substrates (counterscreen for miR-21 project). Note: nearly all actives have a fitted effect of over 55% in size. As to conditions: purified FLuc, luminescence inhibition; series mostly up to 57.5 µM. Put shortly: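 Purified P. pyralis luciferase (10nM final) with 10uM D-luciferin and 10uM ATP (Km levels) in 50mM Tris acetate pH 7.5, 10mM Mg acetate, 0.01% Tween-20, 0.05% BSA; qHTS 6-point titration, ~60 µM downward; luminescence read.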
Sequence of Luciferin 4-monooxygenase (Photinus pyralis) (P08659 whole entry, looked up): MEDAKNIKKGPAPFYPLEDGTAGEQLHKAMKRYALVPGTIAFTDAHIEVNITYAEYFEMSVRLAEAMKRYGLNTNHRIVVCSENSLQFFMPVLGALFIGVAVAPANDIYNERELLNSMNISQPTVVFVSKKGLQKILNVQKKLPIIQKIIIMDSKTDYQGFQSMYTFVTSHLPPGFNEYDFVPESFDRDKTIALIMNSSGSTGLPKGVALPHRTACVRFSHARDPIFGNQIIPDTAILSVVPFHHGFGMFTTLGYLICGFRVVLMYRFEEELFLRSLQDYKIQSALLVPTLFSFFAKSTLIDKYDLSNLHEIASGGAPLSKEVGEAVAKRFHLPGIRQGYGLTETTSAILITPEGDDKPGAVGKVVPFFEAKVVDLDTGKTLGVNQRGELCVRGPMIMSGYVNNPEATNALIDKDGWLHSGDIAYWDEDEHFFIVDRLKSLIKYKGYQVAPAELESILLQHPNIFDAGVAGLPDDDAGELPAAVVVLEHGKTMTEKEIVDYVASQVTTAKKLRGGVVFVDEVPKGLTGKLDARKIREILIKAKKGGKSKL
Turning to `O=C(Cn1ncn2nc(-c3cccs3)cc2c1=O)NCc1cccc(Br)c1`, the Potency result is “inactive”. Regarding `CCOc1ccc(C(=O)Nc2cccc(SC)c2)cc1`, the Potency was 6.01 µM (active). Next, `CCC(C(=O)OCC(=O)Nc1ccc(C(=O)Nc2ccc(OC)cc2)cc1)c1ccccc1` (stereo not given): “inactive”; `CCOc1ccc(OCC)c(Nc2nc3ccccc3n3nnnc23)c1`: “inactive”.

`O=C(NCc1ccco1)c1nc(-c2ccccc2)n(-c2ccccc2)n1`: the Potency entry is “inactive”. Then `O=C1c2ccccc2C(=O)N1Cc1cc(-c2ccccc2Cl)no1`, with “inactive”. On to `Cc1cc(C(=O)N/N=C/c2cc([N+](=O)[O-])cc(C)c2O)n[nH]1`, for which the Potency entry was “inactive”. Then `Cc1cc(NC(=O)COc2ccc([N+](=O)[O-])cc2)no1`, with “inactive”; and `CC1=C(C(=O)OCC(C)C)C(c2ccc(OCc3ccccc3)cc2)N2C(=O)CCSC2=N1` (stereo not given), with “inactive”; and `COc1cccc(OCc2cc(/C=N/NC(=O)c3nc(Cl)c(Cl)c(N)c3Cl)ccc2OC)c1`, with “inactive”. Next, `CN(Cc1ccccc1)c1nc2c(c(=O)[nH]c(=O)n2C)n1CCSc1nc2ccccc2[nH]1`: “inactive”.

For the compound `CCCCCCNC(=O)CSc1nccn1Cc1ccccc1`, the Potency result was “inactive”. Then `COc1ccccc1C(CNC(=O)c1cccc(S(=O)(=O)Nc2ccc(F)cc2)c1)N(C)C` (stereo not given), with “inactive”; and `CSc1ccccc1C(=O)OCC(=O)N1CCN(C(C)=O)CC1`, with “inactive”; and `CCOc1ccccc1C(=O)NC1(C(F)(F)F)NC(=O)N(CCc2ccc(OC)c(OC)c2)C1=O` (stereo not given), with “inactive”.

For `O=C(Nc1ccc(NC(=O)c2cccs2)cc1)c1ccc2ccccc2c1`, the Potency entry was “inactive”. Then `C=CCNc1ncnc2ccc(Br)cc12`, with “inactive”. Then `Cc1cccc(COc2ccccc2/C=N/Nc2ccc([N+](=O)[O-])cc2)c1`, with “inactive”; and `COc1cc(Cl)c(C)cc1NC(=O)CSc1nnc(-c2ccco2)n1CC(C)C`, with “inactive”.

With `COc1ccc(C(=O)NCC2CCCCC2)cc1S(=O)(=O)N1CCCC1`, the Potency entry is “inactive”. Consider `CCCN(C(=O)c1nc2nccc(C)n2n1)c1c(N)n(Cc2ccccc2)c(=O)[nH]c1=O`, for which the Potency entry is “inactive”. Then `O=C(CSc1ccc(-c2ccccc2)nn1)NCC1CCCO1` (stereo not given), with “inactive”; and `COc1cc(-c2nn3c(-c4cccc(C)c4)nnc3s2)cc(OC)c1OC`, with “inactive”; and `COc1ccc(/C=C/c2noc(-c3ccccc3OC(C)=O)n2)cc1`, with 15.1 µM (active).

For `COc1ccccc1CCNC(=O)C1CCN(C(=O)/C=C/c2ccccc2)CC1`, the Potency was 21.3 µM (active). Then `Cc1cc(/C=C2/SC(=O)N(CC(=O)OC(C)C)C2=O)c(C)n1C`, with 15.1 µM (active). Then `Cc1cc(Cl)ccc1C(=O)C1CCCN(C(=O)c2nonc2C)C1` (stereo not given), with “inactive”. Then `CCOc1ccc(NC(=O)c2cnn(-c3ccccc3)c2-n2cccc2)cc1`, with “inactive”.

Take `COc1ccccc1C(=O)Nc1c(C(=O)N(C)Cc2ccccc2)sc2nc(C)c(Cl)c(C)c12`: the Potency entry was “inactive”. Next, `CCOc1ccc(S(=O)(=O)N(CC(=O)NCCSCc2ccc(C)cc2)c2ccccc2)cc1`: “inactive”. Then `CCc1ccc(CN(C)C(C)C(=O)Nc2ccc(S(=O)(=O)N3CCCC3)cc2)cc1` (stereo not given), with “inactive”; and `Cc1ccccc1C(=O)N1CCN(c2ccc(NC(=O)c3cccs3)cc2)CC1`, with “inactive”; and `CCOC(OCC)c1ccc(/C=C\c2nccc(N)n2)cc1`, with 8.49 µM (active). Next, `Cc1cc(/C=N/NC(=O)CC2(C)OCCO2)c(C)n1-c1ccc(Cl)c(Cl)c1`: “inactive”; `COc1cc2ccccc2cc1C(=O)Nc1nc(C)c(C(C)=O)s1`: 4.78 µM (active). As to `CC(=O)c1cccc(NC(=O)Nc2ccc(C)cc2)c1`, the Potency is 4.78 µM (active). For `Cc1ccc(C)c(N2CCN(c3ccc4cc(S(=O)(=O)N5CCC(C)CC5)ccc4n3)CC2)c1`, the Potency entry is “inactive”. Next, `CC(=O)c1ccc(NC(c2ccc(F)cc2)c2nnc(-c3ccccc3)o2)cc1` (stereo not given): “inactive”; `CC(=O)c1ccc(OCCN2CCOCC2)cc1`: “inactive”; `CCN(Cc1ccccc1)C(=O)CCS(=O)(=O)c1ccc2c(c1)oc(=O)n2C`: “inactive”. Next, `Cc1cc2ncn(CCCCOc3ccccc3)c2cc1C`: “inactive”; `Nc1nc(SCCOc2ccccc2)n[nH]1`: “inactive”; `O=C(Nc1ccc(-c2nc3cc(NC(=O)c4ccccc4Cl)ccc3o2)cc1)c1ccccc1Cl`: “inactive”. Next, `Cc1ccc(Oc2nc(-c3ccccn3)nc3ccccc23)cc1`: “inactive”. In the case of `Cn1sc(NC(=O)c2ccccc2)nc1=O`, the Potency is 19 µM (active). Next, `COc1ccc(-c2cn[nH]c2-c2ccc(OC)cc2)cc1`: “inactive”; `Cc1nnsc1C(=O)Nc1cccc(Cl)c1C`: “inactive”.

`CCc1c(-c2ccccc2)nc(N)c(C#N)c1-c1cccs1`: the Potency result is “inactive”. Next, `C=CCc1cccc2cc(C(=O)Nc3ccc(NC(C)=O)cc3)c(=O)oc12`: “inactive”. Take `O=C(Nc1ccc(-c2ccc3nncn3n2)cc1)C1CCCCC1`: the Potency was 26.9 µM (active). In the case of `CN(C)S(=O)(=O)c1ccc(NC(=O)COC(=O)c2n[nH]c3ccccc23)cc1`, the Potency result was “inactive”. `COCCn1c(SCC(=O)Nc2cc(Cl)ccc2OC)nc2c(c1=O)SC(C)C2` (stereo not given): the Potency result was “inactive”. Next, `Cc1ccc(OCc2nc3ccccc3n2C)cc1`: 3.01 µM (active); `CCOc1ccc(N(CC)C(=O)C2CCN(S(=O)(=O)c3cccc4nonc34)CC2)cc1`: “inactive”.

As for `O=C(CN1C(=O)/C(=C\c2ccccc2F)SC1=S)Nc1nc2ccccc2s1`, the Potency entry was “inactive”. Then `Cc1cccc(OCCC(=O)OCc2csc(CC(=O)Nc3ccccc3C)n2)c1`, with “inactive”; and `O=C(/C=C/Nc1ccccc1)c1cnc(-c2ccccc2)s1`, with “inactive”; and `CC(=O)Nc1cccc(-c2nc3ccccc3s2)c1C`, with 6.01 µM (active).

For `COC(=O)c1ccc(/C=C2/C(=O)Oc3ccccc32)cc1`, the Potency was 2.69 µM (active).

In the case of `COc1ccc(-c2cc(C(F)(F)F)nc(NCc3cccnc3)n2)cc1`, the Potency result was “inactive”. As for `Cc1ccc(OCC(=O)Nc2ccc(Cl)c(-c3nc4ccccc4[nH]3)c2)cc1C`, the Potency result is “inactive”. Then `Cc1ccccc1-n1c(C)cc(/C=C2\NC(=O)NC2=O)c1C`, with 1.9 µM (active); and `Cc1ccc(C)c(Cn2c(=O)n(CCC(=O)NCc3ccc4c(c3)OCO4)c(=O)c3sccc32)c1`, with “inactive”. Next, `COc1ccc2cc(C(=O)C3CCCN(C(=O)c4sc(C)nc4C)C3)ccc2c1` (stereo not given): “inactive”; `Cc1ccc(S(=O)(=O)N(C)CC(=O)NCC(c2ccc(F)cc2)N2CCOCC2)cc1` (stereo not given): “inactive”. Take `O=C(Nc1ccncc1)c1ccc(Cl)c([N+](=O)[O-])c1`: the Potency result was “inactive”. Then `NC(=O)NCCCC(=O)O`, with “inactive”. In the case of `Cc1cc(C)cc(NC(=O)NC2CCCCCCC2)c1`, the Potency was 10.7 µM (active).

Take `C=CCn1c(C)cc(C(=O)CN2C(=O)c3ccccc3C2=O)c1C`: the Potency was 1.51 µM (active). `COc1cccc2cc(-c3nc(Cl)c4c5c(sc4n3)CC(C)CC5)c(=O)oc12` (stereo not given): the Potency entry is “inactive”.
